Experimental data reported in PubChem BioAssay AID485350 (ICCB-Longwood Screening Facility, Harvard Medical School, 2010).
Where “and” joins values, the source holds several entries; their conditions need not be identical. Equal entries are not always repeated. Hit rate of the full screen: of about 84,000 compounds, about 95 (0.1%) were called active. Rule as the data show it: active = inhibition above about 25% (passing the limit was not always enough); inactive = the rest. Shown is part of a subset that was picked to be rich in actives.

What follows are compounds tested on BasE (2,3-dihydroxybenzoate-AMP ligase), Acinetobacter baumannii ATCC 17978 (assay: BasE siderophore enzyme inhibitors, primary screen, biochemical, Acinetobacter baumannii ATCC 17978, fluorescence polarization (AID 485350;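 also: 0% = negative plate control signal and 100% = positive plate control signal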)). Conditions: purified BasE, fluorescence polarization binding displacement; active compounds read high; concentration not given here.

inhibition, inactive:
Cc1occc1C(=O)Nc1cccc(-c2nn[nH]n2)c1 1.61%, CN(C)CCN=c1cc(-c2ccccc2)oc2ccc(Cl)cc12 -2.16%, Cc1ccsc1C(=O)OCc1nc2sc3c(c2c(=O)[nH]1)CCCC3 -0.18%, C(=N\n1cnnc1)/c1ccc(OC2OCCOC2Oc2ccc(/C=N/n3cnnc3)cc2)cc1 (configuration not stated) 1.12%, COCCn1c(C)cc(C(=O)CSc2nc(C)c(C)n2C2CCCCC2)c1C -0.27%, Cc1cc(C)n(-c2ccc(C(=O)OCC(=O)C(C)(C)C)cc2)n1 -0.47%, O=C(CSc1ncnc2c1nnn2Cc1ccc(F)cc1)NC1CCCC1 -1.58%, CCN(CC)Cc1cc(C(=O)O)co1 -4.35%, O=S(=O)(NCc1ccc2c(c1)OCO2)c1cccc2nsnc12 0.67%, Cc1cc(C)nc(SCC(=O)OCC(=O)N2CCc3ccccc32)n1 -2.45%, C=CCN(CC=C)C(=O)CSc1nnc2c3ccccc3n(C)c2n1 4.82%, Cc1oc(-c2cccc(Cl)c2)nc1CN1CCCC(C(=O)N2CCN(c3cccc(Cl)c3)CC2)C1 (configuration not stated) -0.15%, CCOC(=O)c1c(-c2ccco2)csc1NC(=O)COC(=O)Cn1[nH]c(=O)c2ccccc2c1=O 3.28%, CC1CN(CC(=O)Nc2ccccc2C(C)C)CC(C)O1 (configuration not stated) -1.49%, COc1ccccc1NC(=O)c1ccc(N2CC3CC(C2)c2cccc(=O)n2C3)c(NC(=O)c2cccnc2)c1 (configuration not stated) -1.5%, CNC(=O)c1ccc(N2CCOc3ccc(Cl)cc32)s1 -0.32%, CCOCCCNc1nc2ccccc2nc1NS(=O)(=O)c1cccc2nsnc12 0.69%, COC(=O)c1cc(S(=O)(=O)N(CCCN2CCOCC2)C2CCN(C)CC2)cn1C -0.33%, COc1ccc(-n2cc3c(c(C#N)c2=N)CC(C)(C)CC3=O)c(OC)c1 -12.9%, O=C(OCC(=O)N1CCOCC1)c1ccc(Cl)cc1 0.53%, Cc1cc(/C=N/N2C(=O)c3ccccc3C2=O)cc(C)c1O 0.22%, CCCCn1c(N)c(N(C(=O)c2ccc(Cl)c(Cl)c2)C2CCCC2)c(=O)[nH]c1=O 2.21%, COc1ccccc1OCCCn1cc(/C=C2/C(=N)N3C=CSC3=NC2=O)c2ccccc21 2.49%, Cc1ccccc1Nc1nc(N)nc(CNCc2ccccc2)n1 5.66%, CCN(Cc1ccccc1)C(=O)c1cccc(N2C(=O)CCC2=O)c1 1.51%, CN(C(=S)NCc1ccccc1)C1CCCCC1 1.12%, CC(Oc1ccc(F)cc1)C(=O)O (configuration not stated) -0.06%, Cc1ccc(/C=C/C(=O)OCC(=O)c2cc(C)c(C)cc2C)o1 1.01%, O=C1Nc2ccccc2OC1CC(=O)N1CCN(Cc2ccc3c(c2)OCO3)CC1 (configuration not stated) -0.54%, Cc1cc(N2CCN(C)CC2)nc2ccc(NC(=O)NC3CCCC3)cc12 -2.82%, O=C1Cc2ccccc2C(=O)N1Cc1ccccn1 4.89%, CCOCCCn1c(CC(N)=O)n[nH]c1=S 0.4%, CSc1nnc(C)n1Cc1ccccc1 -0.73%, OCC1OC(Oc2ccc3cc(Br)ccc3c2)C(O)C(O)C1O (configuration not stated) -1.6%, Cc1ccc(N=C2C(=O)N(CN3CCCC(C)C3)c3ccccc32)cc1 (configuration not stated) 0.38%, O=C(OCCN1CCCCC1)c1ccc(F)cc1 -3.82%, COc1ccc(CNn2cnnc2SCc2ccc(F)cc2)cc1OC -1.54%, C(=C\c1ccccc1)/CNCCCN1CCOCC1 0.89%, CC(C(=O)N1CCCc2ccccc21)n1nc(-c2cccs2)oc1=O (configuration not stated) -0.37%, O=C(Nc1ccncc1)OCCc1ccccn1 4.83%, O=c1c(OCCc2ccccc2)c(-c2ccco2)oc2ccccc12 5.62%, O=C(c1cc(Cl)c(O)c(Cl)c1)N1CCc2ccccc2C1 3%, O=C(CCNC(=O)NC12CC3CC(CC(C3)C1)C2)Nc1ccc(-n2cnnn2)cc1 2.05%, CCCCN(C)S(=O)(=O)c1ccc2c(c1)CCN2C(=O)CCC(=O)O 1.97%, Cc1cccc(NC(=O)NCC(=O)NC2CC2)c1 -0.65%, CCCN(CCC)Cc1ccc(CNc2nc(-c3ccc(OC)cc3)no2)o1 -0.49%, CCN1C(=O)/C(=C/N(C(C)=O)c2ccccc2)OC1=S 1.08%, Cc1ccc(S(=O)(=O)NC(c2ccccc2)c2nnc(-c3ccccc3)o2)cc1 (configuration not stated) -0.19%, Cc1nc2c(cnn2C(C)C)c(C)c1CCC(=O)OC(C)C(=O)Nc1ccc(C(N)=O)cc1 (configuration not stated) -3.6%, Cc1ccc(NC(=O)CCn2c(=O)sc3ccccc32)cc1C 2.16%, CN(C)S(=O)(=O)c1ccc(C(=O)OCC(=O)N2CCCCC2)cc1 0.92%, CC1CN(C(=O)Cn2nc(-c3cccc(-n4cccc4)c3)oc2=O)CC(C)O1 (configuration not stated) -1.31%, CC12CCC(=O)N1C(C(=O)OCc1cc(=O)n3cc(Br)ccc3n1)CS2 (configuration not stated) 3.92%, COC(=O)c1ccc(/C=N/O)cc1 1.3%, COc1ccc(C)cc1NC(=O)C(OC(=O)c1ccc(Br)o1)c1ccccc1 (configuration not stated) -0.6%, CCN(Cc1ccc2c(c1)OCCO2)C(=O)c1ccc(-n2cccn2)cc1 -0.56%, COCC(C)NC(=O)Nc1c[nH]c2ccccc12 (configuration not stated) -1.24%, O=C(O)CN1CCN(C(c2ccccc2)c2ccccc2)CC1 1.06%, S=c1[nH]nc(-c2ccncc2)n1/N=C/c1cccnc1 -0.5% and 1.06%, CC(=O)NCc1ccc(-c2csc(CC(=O)Nc3ccc(C)cc3C)n2)o1 0.82%, Cc1ccc(Nc2nc(N)nc(CSc3nc4c(n3-c3ccccc3)CCCC4)n2)cc1 -1.36%, O=C1CCC2(C(=O)OCCCn3c(=O)[nH]c4ccccc43)Sc3ccccc3N12 (configuration not stated) 1.34%, Cc1ccc(N2C(=O)CCC(C(=O)OCc3nnc(-c4ccccc4)o3)C2c2cccs2)cc1 (configuration not stated) 1.51%, Cc1cc(C)n(-c2ccc(Cl)c(C(=O)OCC(=O)NCc3ccco3)n2)n1 1.59%, Cc1c(CCC(C)C)c(NCCN2CCOCC2)n2c(nc3ccccc32)c1C#N 2.4%, CC(C)[C@H](NC(=O)C1CCCCC1)c1nc2ccccc2[nH]1 -0.24%, Cn1c(=O)c2c(SC/C(O)=C(\C#N)c3nc4ccccc4[nH]3)nc(C(C)(C)C)nc2n(C)c1=O 0.74%, c1ccc(-n2nnnc2Sc2nnc3n2CCCCC3)cc1 -0.02%, Cc1nn(CCC#N)c2nc(-c3ccc(F)cc3)cc(C(=O)O)c12 0.45%, CCCc1nnc(SCC(=O)N2CCCc3ccccc32)n1CC -5.47%, Nc1ccccc1C(=O)NCC1CCCO1 (configuration not stated) -4.47%, Cc1ccc(S(=O)(=O)Nc2nc(O)c(C3=c4ccccc4=NC3=O)s2)cc1 2.18%, COc1ccc(OCCNS(=O)(=O)Cc2ccccc2)cc1 3.47%, S=C(Nc1cccnc1)Nc1ccccc1N1CCCCC1 3.7%, C=CCn1c(CCSCc2ccc(OC)cc2)n[nH]c1=S -0.73%, CCSc1nnc(CNc2ccc(F)cc2)n1-c1ccc(C)cc1 1.16%

inhibition, active:
Cc1csc(NC(=O)C2CCC(CNS(=O)(=O)c3cccc4nsnc34)CC2)n1 (configuration not stated) 28.5%
